# Among all 4,400 compounds or so, about 390 (8.9%) showed an effect of 50% or more. The sample as a whole holds a higher share of strong results than the screen did.
# Tested on: Trypanosoma brucei
# Assay: DNDI: Inhibition of Human African Trypanosomiasis, SBRI 427, in vitro at 2 ug.mL-1
# Type: functional
row,Compound,% inhibition [%]
1,Cc1cccc(Oc2nc(C)ccc2/C(=N/O)NC2CCCCC2)c1,98
2,COc1ccc(-c2nc(CNCc3ccc(C(F)(F)F)cc3)co2)cc1,2
3,CCN(CCC#N)Cc1coc(-c2ccc(Cl)cc2Cl)n1,8
4,CCn1nccc1NCc1coc(-c2ccc(F)cc2)n1,-5
5,CC1CC(C)CN(/C(=N\O)c2cccnc2Oc2c(F)cccc2F)C1 (stereo not drawn),28
6,O/N=C(\NCC1CCCCC1)c1ccc(Oc2c(F)c(F)cc(F)c2F)nc1,40
7,Cc1ccc(/C(=N/O)NCC2CCCCC2)c(Oc2ccc3ccccc3c2)n1,18
8,CCCN/C(=N\O)c1cccnc1Oc1ccc2ccccc2c1,25
9,CN(/C(=N\O)c1ccc(Oc2cccc3ccccc23)nc1)C1CCCCC1,25
10,CCN(CC)CCCNCc1coc(-c2ccc(F)cc2)n1,-8
11,Cc1ccc(C(C)NCc2coc(-c3cccc4ccccc34)n2)cc1 (stereo not drawn),-2
12,Cc1ccccc1-c1nc(CN2CCN(C/C=C/c3ccccc3)CC2)co1,-34
13,CN(CCc1ccccc1)Cc1coc(-c2ccccc2Cl)n1,17
14,O/N=C(\Nc1ccccc1)c1cccnc1OCc1ccccc1,77
15,Cc1ccc(Oc2nc(C)ccc2/C(=N/O)NCC2CC2)cc1,74
16,FC(F)(F)c1ccc(-c2nc(CN3CCN(c4ncccn4)CC3)co2)cc1,4
17,O/N=C(\NCC1CCCCC1)c1cccnc1OCC(F)(F)F,0
18,CCOC(=O)C1CCCCN1Cc1coc(-c2ccc(O)cc2)n1 (stereo not drawn),-1
19,Cc1ccc(/C(=N/O)NCC2CC2)c(Oc2ccc3oc4ccccc4c3c2)n1,5
20,CC(NCc1coc(-c2ccc(C(F)(F)F)cc2)n1)C1CCCCC1 (stereo not drawn),7
21,CC1CCN(/C(=N\O)c2ccc(Oc3c(F)c(F)cc(F)c3F)nc2)CC1,9
22,c1csc(-c2nc(CNC34C[C@H]5C[C@@H](C3)C[C@@H](C4)C5)co2)c1,25
23,CC(C)c1ccc(N/C(=N\O)c2ccnc(Oc3cccc(F)c3)c2)cc1,-2
24,Cc1cc(C)cc(CN/C(=N\O)c2cccnc2Oc2cccc(C)c2C)c1,-13
25,CCOc1ccc(Oc2ccc(/C(N)=N/O)cn2)cc1,10
26,CCc1ccc(Oc2ncccc2/C(=N/O)NCc2ccccc2)cc1,99
27,CCC(CC)N/C(=N\O)c1ccc(C)nc1Oc1ccc(SC)cc1,99

row,Compound,% inhibition [%]
1,CC(C)c1cccc(Oc2cc(/C(=N/O)N3CCC4CCCCC4C3)ccn2)c1 (stereo not drawn),9
2,O/N=C(/c1ccnc(Oc2ccc(Cl)cc2)c1)N1CC=CCC1,8
3,Cc1ccc2cccc(Oc3ccc(/C(=N/O)n4cccn4)cn3)c2n1,4
4,Cc1cccc(CNCc2coc(-c3ccc(O)cc3)n2)c1,-10
5,Cc1cc(C)cc(CN/C(=N\O)c2cccnc2Oc2c(F)cccc2F)c1,100
6,COCCN/C(=N\O)c1ccnc(Oc2ccc(OC)cc2)c1,41
7,CCC(C)(C)N/C(=N\O)c1cccnc1Oc1ccc(-n2cncn2)cc1,45
8,Cc1ccc(/C(=N/O)NCCN2CCOCC2)c(OCc2ccccn2)n1,4
9,O/N=C(/c1ccc(Oc2ccc(Cl)cc2)nc1)N1CCC2CCCCC2C1 (stereo not drawn),99
10,COc1cc(-c2nc(CN3CCCCC3C)co2)cc(OC)c1OC (stereo not drawn),-4
11,Cc1ccccc1-c1nc(CN(C)C2CCN(Cc3ccccc3)C2)co1 (stereo not drawn),8
12,Brc1ccc(-c2nc(CNCCN3CCOCC3)co2)cc1,-53
13,CCC(CC)N/C(=N\O)c1ccc(Oc2cccc3c2CCCC3)nc1,76
14,COc1ccc(-c2nc(CN3CCN(C(=O)C4CCCO4)CC3)co2)cc1 (stereo not drawn),9
15,CN(C)CCN(C)Cc1coc(-c2ccc(O)cc2)n1,7
16,COc1ccc(CN/C(=N\O)c2cccnc2OCc2ccccc2)cc1,10
17,Cc1ccc(/C(=N/O)N(C)C2CCN(C)CC2)c(Oc2cccnc2)n1,9
18,CC(CNCc1coc(-c2cccc3ccccc23)n1)c1ccccc1 (stereo not drawn),8
19,Cc1ccc(/C(=N/O)NCCC2CCCN2C)c(OCc2ccccc2)n1 (stereo not drawn),22
20,Cc1cc(C)cc(CN/C(=N\O)c2ccc(Oc3ccc4oc5ccccc5c4c3)nc2)c1,32
21,CCCc1nccn1Cc1coc(-c2cccc(F)c2)n1,5
22,CN(Cc1ccccc1)Cc1coc(-c2cccc3ccccc23)n1,-2
23,COCC(C)N/C(=N\O)c1cccnc1Oc1ccc(C(C)C)cc1 (stereo not drawn),99
24,O/N=C(\NCCN1CCOCC1)c1ccc(Oc2cc(Cl)ccc2Cl)nc1,34
25,Cc1ccc(-c2nc(CNc3ccccc3C)co2)cc1,-4
26,Cc1ccc(/C(=N/O)NC2CC2)c(Oc2cccc3cccnc23)n1,29
